# PubChem BioAssay (NCATS)
# Inconclusive results are not listed. Activity calls are given as the source filed them. The call rests on the fitted dose curve; in most records, active means well fitted inhibition curve with a large enough effect; inconclusive means small, poorly fitted or top-dose-only effect, or effect the other way; inactive means flat fitted curve, though single readings scatter.
# Biological target: ATP-dependent 6-phosphofructokinase (Trypanosoma brucei brucei) (UniProt O15648)
# Experiment: qHTS Assay to Find Inhibitors of T. brucei phosphofructokinase: hit validation (AID 492961);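 further: luminescence reports ADP formed as PFK phosphorylates fructose-6-phosphate with ATP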
# Details: T. brucei PFK, ADP-Glo luminescence; series mostly up to 51.4 µM; activity change, negative = inhibition: at the top concentration
# Outline: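 PFK 1.25 nM, F6P 0.5 mM, ATP 0.1 mM, MgCl2 5 mM, 0.1 M TEA pH 8.0, Tween20 0.01%, BSA 0.1%; 45 min RT. ADP-Glo two-step detection, luminescence. qHTS titration; curve fitting with curve-class categorization.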
# On the % scale 0 is the no-effect control and ±100 the full control effect.
# ATP-dependent 6-phosphofructokinase (Trypanosoma brucei brucei), sequence (O15648 whole entry, looked up): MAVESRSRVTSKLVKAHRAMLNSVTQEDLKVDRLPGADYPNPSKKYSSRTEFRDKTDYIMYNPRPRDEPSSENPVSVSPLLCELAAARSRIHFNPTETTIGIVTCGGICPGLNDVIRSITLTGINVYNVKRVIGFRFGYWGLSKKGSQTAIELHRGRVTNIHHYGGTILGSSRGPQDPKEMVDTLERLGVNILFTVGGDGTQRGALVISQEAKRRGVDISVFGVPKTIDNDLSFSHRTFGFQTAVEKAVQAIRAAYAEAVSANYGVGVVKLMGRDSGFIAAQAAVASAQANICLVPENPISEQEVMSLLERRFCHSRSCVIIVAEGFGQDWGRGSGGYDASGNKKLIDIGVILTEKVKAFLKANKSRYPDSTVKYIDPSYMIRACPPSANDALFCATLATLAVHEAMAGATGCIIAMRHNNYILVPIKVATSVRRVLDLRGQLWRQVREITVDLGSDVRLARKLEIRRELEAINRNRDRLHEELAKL
row,Compound,"activity change, negative = inhibition"
1,CC(=O)Nc1ccc(CC(=O)O)cc1,-14.9% (inactive)
2,N/C(=N\N=C\c1ccc(Cl)cc1)N/N=C/c1ccc(Cl)cc1,-0.284% (inactive)
3,CN1CCC[C@@H]1CCO[C@](C)(c1ccccc1)c1ccc(Cl)cc1,4.52% (inactive)
4,CCCCC(CC)COC(=O)c1ccc(N(C)C)cc1 (configuration not stated),7.17% (inactive)
5,CC(=O)Nc1ccc(S(=O)(=O)Nc2ccc([N+](=O)[O-])cc2)cc1,-8.84% (inactive)
6,CN1CCN(CCC(=O)N2c3ccccc3Sc3ccc(C(F)(F)F)cc32)CC1,-0.659% (inactive)
7,CCCc1ncc(C[n+]2ccccc2C)c(N)n1,-4.15% [at 24.3 µM] (inactive)
8,O=C(Nc1ccc([N+](=O)[O-])cc1)Nc1ccc([N+](=O)[O-])cc1,3.67% (inactive)
9,COc1ccc(/C=N/NC(=O)c2ccncc2)cc1OC,-9.73% (inactive)
10,CC(=O)NC(=O)c1ccccc1O,-5.13% (inactive)
11,Cc1cc2c(OCC(CNC(C)(C)C)OC(=O)c3ccccc3)cccc2[nH]1 (configuration not stated),-8.13% (inactive)
12,CCN(CC)CCOc1ccc2c(c1)C(=O)c1cc(OCCN(CC)CC)ccc1-2,2.35% (inactive)
13,CCOCCn1c(N2CCCN(C)CC2)nc2ccccc21,7.26% (inactive)
14,NC(=O)n1c(O)c(C(=O)c2cccs2)c2cc(Cl)ccc21,1.83% (inactive)
15,NS(=O)(=O)Cc1noc2ccccc12,-5.68% (inactive)
16,COP(=O)(OC)OC(c1ccc(Cl)cc1)P(=O)(OC)OC (configuration not stated),-7.36% (inactive)
17,Cc1nc(-c2ccc(Cl)cc2)oc1COC(C)(C)C(=O)O,-4.2% (inactive)
18,O=C(O)C(Cc1cc(I)c(O)c(I)c1)c1ccccc1 (configuration not stated),20% (inactive)
19,CCCCCCCCCCCCCC[N+](C)(C)Cc1ccccc1,16.2% (inactive)

row,Compound,"activity change, negative = inhibition"
1,O=C(O)CCC(=O)Nc1ccc(S(=O)(=O)Nc2nccs2)cc1,-1.57% [at 24.3 µM] (inactive)
2,CCc1ccc(C(=O)C(C)CN2CCCCC2)cc1 (configuration not stated),2.01% (inactive)
3,Oc1c(Cl)cc(Cl)c(Cl)c1Cc1c(O)c(Cl)cc(Cl)c1Cl,-0.142% (inactive)
4,CN1CCN(C2=Nc3cc(F)ccc3Cc3ccccc32)CC1,1.53% (inactive)
5,CN(CCCN1c2ccccc2CCc2ccccc21)CC(=O)c1ccc(Cl)cc1,-9.54% (inactive)
6,CCCCNC(=O)NS(=O)(=O)c1ccc(N)cc1,-5.86% (inactive)
7,OC1C(O)C(O)C(O)C(O)C1O (configuration not stated),-0.435% (inactive)
8,O=[N+]([O-])c1cccc(S(=O)(=O)NCCNS(=O)(=O)c2cccc([N+](=O)[O-])c2)c1,4.87% (inactive)
9,O=C(CCCN1CC=C(n2c(=O)[nH]c3ccccc32)CC1)c1ccc(F)cc1,9.09% (inactive)
10,CCN(CC)CCOC(=O)C1(c2ccccc2)CCCC1,-2.79% (inactive)
11,OCCOCCN1CCN(C2=Nc3ccccc3Sc3ccccc32)CC1,2.94% (inactive)
12,CCC(C(=O)OCCOCCN(CC)CC)c1ccccc1 (configuration not stated),-10.8% (inactive)
13,CCN(CC)CCOc1ccccc1C(=O)CCc1ccccc1,-3.17% (inactive)
14,O=C1C(=O)c2ccccc2C(O)=C1C1CCC(c2ccc(Cl)cc2)CC1 (configuration not stated),5.75% [at 24.3 µM] (inactive)
15,Cc1ccc2c(Br)cc(Br)c(O)c2n1,0% (inactive)
16,NC(=O)C1(N2CCCCC2)CCN(CCCC(=O)c2ccc(F)cc2)CC1,-11.4% (inactive)
17,CC1(COc2ccc(CC3SC(=O)NC3=O)cc2)CCCCC1 (configuration not stated),3.62% (inactive)
18,NS(=O)(=O)c1ccc(Cl)c(S(N)(=O)=O)c1,5.68% (inactive)
